B1: VH:VL chains; a variant is named by its letters at X, in order (parent)
chain 1: QVQLVQSGAEVKKPGASVKVSCKASGYTFTDYXMHWVRQAPGQGLEWMGXVNPNXXXTTYNQKFEGRVTMTTDTSTSTAYMELRSLRSDDTAVYYCARXNXLDXWGQGTTVTVSS
chain 2: DIQMTQSPSSLSASVGDRVTITCSVSSSVSSIYLHWYQQKPGKAPKLLIYSTSNLASGVPSRFSGSGSGTDFTLTISSLQPEDFATYYCQVYSGYPLTFGGGTKVEIK

This is one part of the list. No count for the full screen is at hand.

Variants of B1 are the subject of this test. Put plainly: yeast display scFab, FACS + sequencing. To be noted: with MET. The method, boiled down: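 A yeast surface library of scFab variants carrying heavy-chain CDR mutations went through two magnetic enrichment rounds on Protein A beads coated with HGFR-Fc, then FACS. For sorting, cells were labelled for 3 h at room temperature with 1 nM HGFR-Fc and anti-Myc in PBSB containing 1% milk, and the top 50% of antigen-positive cells were gated. Input and round-3 sorted populations were deep sequenced in two replicates. A sequence was called an antigen binder if it appeared in both antigen-positive samples and a non-binder if it appeared only in the input.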
VKGRSDGV: the antigen binding call is “binds”.

Consider VKARGAGS, for which the antigen binding call is “binds”.

For VKARGSGV, the antigen binding call is listed as “binds”.

On to VKTGGSWV, for which the antigen binding call is “no binding”.

On to VGARNSGV, for which the antigen binding call is “no binding”.

For VKEGGAVV, the antigen binding call is listed as “no binding”.

As to VKTGGAVV, the antigen binding call was “binds”.

Regarding VKGRADGV, the antigen binding call is “no binding”.

For the variant VEGGGSGV, the antigen binding call was “no binding”.

Regarding SKGRSDGV, the antigen binding call is given as “no binding”.

For VAARGFGS, the antigen binding call is on record as “no binding”.

On to VKAGGAGS chain 1 G44D, for which the antigen binding call is recorded as “no binding”.

Consider SEGTGSSV, for which the antigen binding call is recorded as “no binding”.

On to DGGKNAGV, for which the antigen binding call is “no binding”.

In the case of DTGTGDAA, the antigen binding call is “no binding”.

For YKGEGDGV, the antigen binding call was “no binding”.

For the variant VKARGAGV, the antigen binding call was “binds”.

Turning to VKGESAGV, the antigen binding call is “no binding”.

With YEKETAGV, the antigen binding call is “no binding”.

With YKTGGDGV, the antigen binding call is listed as “no binding”.

VKARSAGV: the antigen binding call is “no binding”.

As to YKTGDDGV, the antigen binding call is recorded as “no binding”.

As to YKTGGAGV, the antigen binding call was “binds”.

For the variant DKAGGAGV, the antigen binding call is listed as “no binding”.

Turning to YKARGAGV, the antigen binding call was “binds”.

Consider YKKRGAGV, for which the antigen binding call is recorded as “binds”.

In the case of YKTKSDGV, the antigen binding call is reported as “no binding”.

For the variant FEAESYGV, the antigen binding call is given as “no binding”.

As to FKAGSSGV, the antigen binding call was “no binding”.

For the variant FKATTSGA, the antigen binding call is recorded as “no binding”.

In the case of FKARGSGV, the antigen binding call was “binds”.

For the variant VAGTDAGA, the antigen binding call was “no binding”.

Regarding YRRGSFAA, the antigen binding call is recorded as “binds”.

With SREGGFAA, the antigen binding call was “no binding”.

Consider YRRRGVAA, for which the antigen binding call is reported as “binds”.

For the variant YRRRGDAA, the antigen binding call is on record as “binds”.

Turning to YRRRGYAA, the antigen binding call is recorded as “binds”.

With SRKGGDAA, the antigen binding call is recorded as “no binding”.

As for VGGGASGV, the antigen binding call is listed as “no binding”.

On to FTGRAYGF, for which the antigen binding call is given as “no binding”.

As for VAGRSDLV chain 1 R67H, the antigen binding call is listed as “no binding”.

DAKEGAGD: the antigen binding call was “no binding”.

For VTGEDDWD, the antigen binding call is “no binding”.

As for VGGGNAGD, the antigen binding call is recorded as “no binding”.

Take YRRRGFAA: the antigen binding call is “binds”.

As to YREGGFAA, the antigen binding call is “no binding”.

As for YRRRGAVA, the antigen binding call is recorded as “binds”.

Consider YRRRGYVA, for which the antigen binding call is “binds”.

As for YRRRGAAA, the antigen binding call was “binds”.

VRAGADVY: the antigen binding call is given as “no binding”.

Take YGETGDSV: the antigen binding call is listed as “no binding”.

As for FTETGFGA, the antigen binding call is “no binding”.

YRRRGFVA: the antigen binding call was “binds”.

Consider YRERGSAD, for which the antigen binding call is reported as “binds”.

Consider VRERGSAD, for which the antigen binding call was “binds”.

With YRERDSAD, the antigen binding call is “no binding”.

As to YAEGDAAD, the antigen binding call is on record as “no binding”.

With FRERGSAD, the antigen binding call is recorded as “binds”.

Consider YRERGAAD, for which the antigen binding call is reported as “binds”.

For the variant VEGTSDVV, the antigen binding call was “no binding”.

With DTTGSAVA, the antigen binding call is “no binding”.

YKGEADGA: the antigen binding call is on record as “no binding”.

For the variant VKGGGFGA, the antigen binding call is “no binding”.

In the case of YKGGSAGA, the antigen binding call is “binds”.

In the case of VKGGGYGA, the antigen binding call was “no binding”.

Take YKGGGAGA: the antigen binding call is reported as “binds”.

YTGATAGA: the antigen binding call is reported as “no binding”.

With YEGGGDGA, the antigen binding call was “no binding”.

For the variant FKGGGFGA, the antigen binding call is on record as “no binding”.

On to YKGGGYGA, for which the antigen binding call is “binds”.

Turning to YRRRGSGF, the antigen binding call is recorded as “binds”.

As to YRRRGAGF, the antigen binding call was “binds”.

With YRRRGAWF, the antigen binding call is on record as “binds”.

Take YRTRGSGF: the antigen binding call was “binds”.

As for FTKASYVY, the antigen binding call is “no binding”.

Regarding VEARGDWV, the antigen binding call is reported as “no binding”.

For the variant STRKSYAA, the antigen binding call is reported as “no binding”.

STKAASWV: the antigen binding call was “no binding”.

Turning to YRERNAAA, the antigen binding call was “no binding”.

As for YRERGALA, the antigen binding call was “binds”.

For YRERGAAA, the antigen binding call is recorded as “binds”.

On to VTGGDALA, for which the antigen binding call is recorded as “no binding”.

FRERGALA: the antigen binding call is “binds”.

As for FRERGYGA, the antigen binding call is recorded as “no binding”.

As for FRERGDGA, the antigen binding call was “no binding”.

As to STGTGALA, the antigen binding call is “no binding”.

Turning to FTGGDALA, the antigen binding call is listed as “binds”.

In the case of SGRGNSVD, the antigen binding call is reported as “no binding”.

Turning to VEEEGDVA, the antigen binding call was “no binding”.

For the variant STEEGDWV, the antigen binding call is recorded as “no binding”.

Consider AEGTNAGD, for which the antigen binding call is recorded as “no binding”.

On to VETGNDAV, for which the antigen binding call is listed as “no binding”.

Regarding FRERNAAA, the antigen binding call is “no binding”.

For YRERGSAA, the antigen binding call was “binds”.

Turning to FRERGAAA, the antigen binding call is “binds”.

As to FRGRGALA, the antigen binding call is given as “binds”.

Take FEEGTDWY: the antigen binding call is “no binding”.

Take DGGKNDAV: the antigen binding call is on record as “no binding”.

For DRAGDAGY, the antigen binding call is given as “no binding”.

Consider YGETGFGS, for which the antigen binding call is “no binding”.

For the variant YRAGGFGS, the antigen binding call was “binds”.

As to SRARDFGY, the antigen binding call is “no binding”.

For YRAGGFGY, the antigen binding call is recorded as “binds”.

Turning to YRAGGAGY, the antigen binding call is “binds”.

For YRARSFGD, the antigen binding call was “no binding”.

For YAAGSFGY, the antigen binding call is listed as “no binding”.

For the variant YRARSFGS, the antigen binding call was “binds”.

Take SEARSSGF: the antigen binding call is on record as “no binding”.

With YATEAFSD, the antigen binding call is on record as “no binding”.

As to YAKGDDAS, the antigen binding call is reported as “no binding”.

As for DEGGGDGA, the antigen binding call was “no binding”.

Turning to DAGKSDWY, the antigen binding call is listed as “no binding”.

As for YAEESDVA, the antigen binding call is “no binding”.

Regarding DTGTGALV, the antigen binding call is “no binding”.

Take YRAGGVGS: the antigen binding call is recorded as “binds”.

In the case of YRARGYVY, the antigen binding call is recorded as “no binding”.

Consider YRAGGYGY, for which the antigen binding call is on record as “binds”.

On to YRARGAGY, for which the antigen binding call is given as “binds”.

For the variant YRARGSGY, the antigen binding call is recorded as “binds”.

For DTKAADWY, the antigen binding call is “no binding”.

As to VKEGGDVV, the antigen binding call is given as “no binding”.

Turning to YKRESAAV, the antigen binding call is listed as “binds”.

As to VEGTSSSV, the antigen binding call was “no binding”.

Regarding YKRESSSV, the antigen binding call is on record as “binds”.

For YKGKDSSV, the antigen binding call is on record as “binds”.

With YGRTSAAV, the antigen binding call is “no binding”.

YERESAAV: the antigen binding call is “no binding”.

Turning to YAGKDDWV, the antigen binding call was “no binding”.

FEGGTDVV: the antigen binding call was “no binding”.

On to YKGRGAAF, for which the antigen binding call is recorded as “binds”.

As to YKGRGSAF, the antigen binding call is reported as “binds”.

Regarding YKGRGAGF, the antigen binding call is given as “binds”.

Consider YKGRGYGF, for which the antigen binding call is on record as “no binding”.

Consider DAGRSDLV chain 1 R67H, for which the antigen binding call is listed as “no binding”.

The values above are taken from the emibetuzumab library of Makowski et al. (2022).
